Among all 57,000 sequences or so, about 5,100 (8.9%) were called active. No stated cut-off is given here; in the data, active = GI50 up to about 1.1 µM and inactive = higher. A selection follows. Potency and affinity values are given separately.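 Compound exposure: 48 hours, 5 concentrations, 96-well plates. GI50 = concentration required for 50% inhibition of growth.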

The test concerns HCT-116. Description: NCI tumour cell line growth inhibition, 48 h.
Turning to “[Bis(aminomethyl)tetramethylenesilane]dichloropaltinum(II), CHEMBL2146205”, the GI50 amounted to 11.5 µM.
Regarding “[Bis(aminomethyl)pentamethylenesilane]dichloropaltinum(II), CHEMBL2146202”, the GI50 was 2.48 µM.
CISPLATIN, CHEMBL11359 came in with a GI50 of 4.12 µM.
The value for “mu-(1,7-nanodiamine-N,N')bis-(cis-aminedichloroplatimum (II)), CHEMBL2146215” was 41.3 µM.
In the case of “[Bis(aminomethyl)pentamethylenesilane]tetrachloropaltinum(IV), CHEMBL2146204”, the GI50 came to 1.13 µM.
In turn, “[Bis(aminomethyl)dimethylsilane]tetrachloroplatinum(IV), CHEMBL2146190” returned a GI50 of 8.77 µM.
In the case of “[Bis(aminomethyl)diethylsilane]tetrachloroplatinum(IV), CHEMBL2146203”, the GI50 came out at 3.94 µM.
“[Bis(aminomethyl)tetramethylenesilane]tetrachloropaltinum(IV), CHEMBL2146189”: the GI50 is 4.18 µM.
